# A selection: hits, their analogues and other compounds. The true share with any hit is near 3.3%.
# PLK1 PBD inh: inhibitors of human PLK1 polo-box domain binding. 2.8% of 360,000 active. P53350. Potency, µM, actives largely listed as inhibitors. Plk1 PBD binding of FITC phosphopeptide, fluorescence polarization; also: series mostly up to about 57 µM; nearly all actives have a fitted effect of over 65% in size
# PI5P4Ka inh: PI5P4K alpha (human) kinase inhibition; P48426; PI5P4Kalpha enzyme, ADP-Glo luminescence, 60 min; active compounds read low; max response, %; 1.2% of 330,000 active; AID 652105; active = max response of -50% or lower; inconclusive = between -30% and -50%; inactive = -30% or higher; also: value at the top dose of about 77 µM
#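 Human PI5P4Kalpha with substrate in 0.038 M HEPES pH 7.4, 0.28 mM EGTA, 0.1% CHAPS, 5% DMSO; reaction started with 5 microM ATP (final), 60 min at room temperature. ADP formed read by ADP-Glo luminescence.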
# USP2a block: inhibitors of human ubiquitin-specific protease USP2a. Potency, µM (series often up to 38.3 µM), usual class: inhibitors. AID 463254. O75604. USP2 core, Ub-CHOP2 coupled fluorogenic reporter, 485/531. 0.01% of 330,000 active
#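 Cell-free coupled assay: 10nM USP2 core preincubated 30min RT with compound in Tris-HCl pH 8.0/CaCl2/CHAPS buffer, then 25nM Ub-CHOP2 and 25nM reporter substrate; fluorescence (Ex 485/Em 531) read after 60min RT, normalized to NEM inhibition, concentration-response curves fitted.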
# USP1-UAF1 inh: inhibitors of human USP1/UAF1 deubiquitinase; O94782; Potency, µM (doses to about 57.1 µM), usual class: inhibitors; recombinant USP1/UAF1, Ub-Rhodamine cleavage fluorescence; 0.23% of 390,000 active; also: nearly all actives have a fitted effect of over 60% in size
#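 1 nM enzyme complex + cpd, 15 min RT; start with Ub-Rho 150nM final; kinetic fluorescence ex 480/em 540, 6 reads q60 s. Buffer 50mM HEPES pH 7.8, 0.5mM EDTA, 0.1 mg/ml BSA, 1mM TCEP, 0.01% Tween-20.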
# WRN helicase inh: inhibitors of human WRN helicase | Q14191 | WRN helicase unwinding, fluorescent forked duplex, kinetic | Potency, µM (doses to about 114 µM), usual class: inhibitors | 0.46% of 360,000 active; also: nearly all actives have a fitted effect of over 55% in size
#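 Kinetic red-fluorescence monitoring (525/598 nm) tracks WRN helicase activity after 100 nM fluorophore-quencher forked duplex and 2 mM ATP are added to 20 nM enzyme pretreated 15 min at room temperature with compound.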
# Numbers stand for hits; . = inactive; ? = inconclusive; / = not tested or not shown; [ ] = dose if it differs, or a comment. Unless noted, calls follow the shape of the dose curve; as a rule, active = well fitted curve in the direction sought with a large enough effect; inconclusive = small, poorly fitted or top-dose-only effect, or another doubt; inactive = no such curve, though single readings can be large; an effect the other way counts as inactive or inconclusive.
SMILES,PLK1 PBD inh,PI5P4Ka inh,USP2a block,USP1-UAF1 inh,WRN helicase inh
COc1cc(/C=C2/SC(=Nc3ccc(O)cc3)NC2=O)ccc1O,.,-90,.,.,50µM
O=C(NC(=S)NNS(=O)(=O)c1ccccc1)c1cccnc1,?,.,.,.,.
Cc1ccc(Cn2c(C)c3cnn(CC(=O)N4CCN(c5ccc(F)cc5)CC4)c(=O)c3c2C)cc1,/,/,/,.,/
Cc1ccc(C)c(OCC(O)CN2C(C)CCCC2C)c1 (stereo unspecified),12µM,.,.,.,.
O=C(O)c1ccc(COc2ccccc2C=C2C(=O)c3ccccc3C2=O)cc1,0.47µM,.,.,.,.[11.6 µM]
N#C/C(=C\c1ccc(N2CCCCC2)o1)C(=O)Nc1cccc(Br)c1,.,.,.,28.2µM,89.1µM
Cc1ccccc1CS(=O)(=O)Cc1ccc(C(=O)NCCc2ccccc2)o1,29.9µM,.,.,?,.
CC(C)Oc1ccccc1-c1nc(SCC(=O)c2ccc(F)cc2)n[nH]1,/,/,/,.,/
COCCNC(=O)CSc1nnc2[nH]c(=O)cc(C)n12,/,/,/,.,/
CCOc1nc(N2CCOCC2)nc(C)c1[N+](=O)[O-],30µM,.,.,.,.
O=C(CCCn1c(=O)c2ccccc2n(Cc2ccc(F)cc2Cl)c1=O)NCCc1ccc(Cl)cc1,/,/,/,.,/
CCOC(=O)c1c(NC(=O)C2C3CCC(O3)C2C(=O)O)sc(C)c1-c1ccc(F)cc1 (stereo unspecified),.,.,.,.,.
Cc1ccc(-n2[nH]c(C)c(C=Nc3cc(C)ccn3)c2=O)cc1,.,.,.,.,.
CCc1c(C(C)S(=O)(=O)c2ccc(C)cc2)[nH]c(=O)n1-c1ccc(C)cc1 (stereo unspecified),26.7µM,.,.,.,.
C/C(=C\C(=O)c1c(O)cc(C)oc1=O)N(C)C,29.9µM,.,.,.,.
Cc1ccc(NNC(=O)Nc2ccc(Cl)cc2)nn1,6µM,.,.,.,?
COc1ccc(-n2cnc3cc(NCc4cccs4)ccc32)cc1,26.7µM,.,.,.,.
COc1cc(/C=C2/SC(=S)N(c3c(C)n(C)n(-c4ccccc4)c3=O)C2=O)ccc1O,.,.,.,.,?
COc1ccc(-c2nnc(NC(=O)c3ccc(S(=O)(=O)N4CCCc5ccccc54)cc3)o2)cc1,31.6µM,.,.,.,.
CCOc1ccc(C(=O)OCC(=O)Nc2ccc3c(c2)OCCO3)cc1OC,.,.,.,.,.
COc1cccc(NC(=O)CN2CCN(S(=O)(=O)c3ccc(C(C)C)cc3)CC2)c1,30µM,.,.,.,.
Cc1ccc(CSc2nncn3c2cc2sccc23)cc1,/,/,/,.,/
Cc1cccc(C(=O)NNC(=O)c2ccc(F)cc2)c1,.,.,.,.,.
Cc1ccc(Cl)cc1N1CCN(C(=O)Cn2cnc3sc(C)c(S(=O)(=O)N4CCC(C)CC4)c3c2=O)CC1,/,/,/,.,/
CCCNc1nc(Nc2ccc(C)c(Cl)c2)c2cnn(C)c2n1,.,.,.,.,.
SMILES,PLK1 PBD inh,PI5P4Ka inh,USP2a block,USP1-UAF1 inh,WRN helicase inh
CCCOC(=O)c1c(-c2ccc(C)cc2C)csc1NC(=O)C1C2CCC(O2)C1C(=O)O (stereo unspecified),12µM,?,.,.,.
CC(N=Cc1cc([N+](=O)[O-])ccc1O)c1ccccc1 (stereo unspecified),.,?,.,.,.
COc1cc(/C=C/C(=O)Nc2nnc(CC(C)(C)C)s2)cc(OC)c1OC,8.44µM,.,.,.,.
COc1cc(/C=C2\SC(=Nc3ccccc3OC)NC2=O)ccc1O,.,?,.,.,.
COc1cc2cccc(OC)c(=O)c2c(OC)c1OC,.,.,.,.,.
Cc1ccccc1C(=O)OCc1cc(=O)n2nc(C3CC3)sc2n1,/,/,/,.,/
COc1ccc(CCNc2nc(-c3ccc(NC(C)=O)cc3)cs2)cc1OC,.,.,.,.,.
Cc1ccccc1N=Cc1cccc(O)c1O,.,?,.,?,11µM
c1ccc2c(CN3CCOCC3)c3ccccc3c(CN3CCOCC3)c2c1,.,/,.,.,.
OCc1nn2c(c1Br)NC(c1ccccc1)CC2C(F)(F)F (stereo unspecified),7.5µM,.,.,.,.
CCc1c(C)nc(N2CCN(c3ccc(Cl)cc3)CC2)[nH]c1=O,24µM,.,.,.,.
COc1ccc(NC(=O)/C(C#N)=C\c2ccc(Br)o2)cc1,.,-82.5,.,.,?
O=S(=O)(O)c1cc(Cl)cc(N=Nc2ccc(O)cc2O)c1O,?,-98,/,.,50µM
